# USP1-UAF1 inh = blocks the human USP1/UAF1 deubiquitinase complex | Potency, µM (doses to about 57.1 µM), inactives show at the top dose activity change, negative = inhibition, actives largely listed as inhibitors | recombinant USP1/UAF1, Ub-Rhodamine cleavage fluorescence | O94782 | hit rate 0.23% among 390,000; also: potency is read from the fitted curve at half-maximal effect; nearly all actives have a fitted effect of over 60% in size
#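 USP1/UAF1 complex at 1 nM was preincubated with compound for 15 min at room temperature, then Ub-Rho substrate (150nM final) was added. Fluorescence (480/540 nm) was read kinetically, 6 reads every 60 seconds.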
# Tau fluor cs = counter-screen for tau fibril formation inhibitors. tau K18 P301L Alexa594 fluorescence, heparin fibrillization. Potency, µM (doses to about 57.7 µM), for the others: at the highest dose activity change, negative = decrease. hit rate 0.93% among 280,000; also: potency is read from the fitted curve at half-maximal effect; nearly all actives have a fitted effect of over 55% in size
#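 Human tau K18 P301L (15 uM unlabeled, 0.24 uM Alexa 594-labeled) in 100 mM sodium acetate pH 7 with 20 uM heparin, 6 hr at 37 C. ThT 30 uM added, 1 hr ambient; Alexa 594 FP and total fluorescence read at 555/632 nm.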
# FBPA coupling cs = coupling enzyme interference in Giardia aldolase counter-screen; AID 2472; activity change, negative = inhibition, % at 58.2 µM, hits read low; hit rate 0.67% among 290,000; coupling enzyme system counterscreen, AmpLite Red fluorescence; in the data active = activity change below about -30%
#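 Coupling enzymes only (glyceraldehyde-3-phosphate) + compound, at 57.5 uM final, 10 min RT; add substrate/coupling/AmpLite Red mix, 20 min RT; fluorescence ex 525/em 598 nm. Actives flag coupling-system interference.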
# Tau ThT inhib = inhibitors of human tau fibril formation, thioflavin T binding; P10636; recombinant tau K18 P301L, heparin-induced fibrillization, ThT fluorescence; Potency, µM (titrated, usually from 57.4 µM), for inactives: top-dose activity, negative = inhibition, usual class: inhibitors; hit rate 2.1% among 270,000; AID 1460; also: potency is read from the fitted curve at half-maximal effect; nearly all actives have a fitted effect of over 55% in size
# Target sequence (P10636 561-689 P618L limits assumed): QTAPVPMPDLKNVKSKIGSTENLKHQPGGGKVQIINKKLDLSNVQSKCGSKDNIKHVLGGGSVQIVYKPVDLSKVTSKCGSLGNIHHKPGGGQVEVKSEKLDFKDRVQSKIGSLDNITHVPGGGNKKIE
#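 ThT emission at 510 nm, taken 1 hr after adding 30 uM dye, quantifies aggregates formed when 20 uM heparin acts on human tau K18 P301L for 6 hr at 37 C.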
# Tau FP inhib = blocks human tau fibril formation measured by polarization; hit rate 0.39% among 280,000; Potency, µM (highest dose often 57.7 µM), without a hit: at the highest dose activity, negative = inhibition, hits mostly inhibitors; AID 1468; P10636; K18 P301L tau heparin fibrillization, Alexa594 FP, 6 h; also: potency is read from the fitted curve at half-maximal effect; nearly all actives have a fitted effect of over 55% in size
#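 K18 P301L tau (15 uM unlabeled/0.24 uM Alexa 594-labeled, final) + compound + heparin 20 uM final; 100 mM NaOAc pH 7; 6 hr 37 C; ThT 30 uM final added, 1 hr RT; FP ex 555/em 632 nm.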
# * = called active by the depositor; ? = inconclusive; . = not tested or not shown; ! = a repeat was not active; [ ] = remark or other dose. Most compounds without a hit are left out; they make up all but 2.3% or so of the library. Unless noted, calls follow the shape of the dose curve; as a rule, active = well fitted curve in the direction sought with a large enough effect; inconclusive = small, poorly fitted or top-dose-only effect, or another doubt; inactive = no such curve, though single readings can be large; an effect the other way counts as inactive or inconclusive. % is scaled to controls: 0 for no effect and ±100 for the full control effect.
SMILES,USP1-UAF1 inh,Tau fluor cs,FBPA coupling cs,Tau ThT inhib,Tau FP inhib
Cc1nn(C)c2c1c(-c1ccccc1)cc(=O)n2CC(=O)Nc1ccccc1C(F)(F)F,-29%,1%,.,4%,3%
O=[N+]([O-])c1cc(S(=O)(=O)N2CCCCCC2)ccc1F,-20%,?,15,16µM*,-7%
Cc1coc2c(C)c3oc(=O)c(CCC(=O)NCCc4ccccc4F)c(C)c3cc12,-15%,12%,.,3%,-4%
CCOCCCNC(=O)c1ccc(-n2c(-c3ccccc3)cc3c2CCCC3)cc1,9%,?,.,?,-6%
CCCCc1ccc(C2C(C#N)=C(N)SC(N)=C2C#N)s1,.,25µM*[quencher],-26,25µM*,?
CCOC(=O)c1c(N)sc(C(=O)N2CCCCCC2)c1C,-5%,0%,2,-2%,4%
NC(=O)C1(NC(=O)[C@@H]2CC3(CC(c4cccc(NC(=O)c5cc([N+](=O)[O-])cc([N+](=O)[O-])c5)c4)=NO3)CN2C(=O)c2ccccc2)CC1 (stereo partly drawn),-36%,25µM*[quencher],-1,-13%,?
CNC(=O)C1CCC(Cn2c(=O)c3sccc3n(CC(=O)Nc3ccc(C)cc3C)c2=O)CC1 (stereo not drawn),9%,-3%,.,-4%,-6%
O=C(CSc1nnc(SCc2ccccc2)s1)N/N=C/C=C/c1ccco1,-26%,-21%,-1,?,?
C=CC(C1=CC(=O)C(OC)=CC1=O)c1ccc(OC)cc1 (stereo not drawn),.,?,-40*,16µM*,?
Cc1ccc(O)c(NC(=O)c2cccc(S(=O)(=O)N3CCCCC3)c2)c1,-2%,?,1,?,7%
O=C(/C=C/c1ccc([N+](=O)[O-])cc1)Nc1ncc([N+](=O)[O-])s1,-2%,?,8,3.5µM*,10%
Cc1ccccc1CC(=O)c1ccc(O)c(C)c1O,-18%,?,-1,-16%,?
COc1ccc(NC(=O)O/N=C2/CCCc3ccc(OC)cc32)cc1,-18%,?,-9,14µM*,?
Oc1csc(Cc2nc(-c3ccc4ccccc4c3)cs2)n1,-8%,13µM*[quencher],0,3.5µM*,4%
COc1ccc2oc(C(=O)OCC(=O)NCc3ccco3)c(C)c2c1,-21%,.,.,.,.
C[C@H]1Cc2c(-c3ccccc3)nc3c(c2CO1)CN(C(=O)NCc1ccco1)CC3,.,-6%[11.6 µM],-3,-7%[11.5 µM],-1%[11.6 µM]
c1csc(C2Nc3cccc4cccc(c34)N2)c1,-22%,16µM*[quencher],-20,11µM*,?
Cn1c(O)c(N=Nc2ccccc2)c2ccccc21,-13%,.,-4,.,.
O=C1C=CC(=O)N1CCCCCCN1C(=O)C=CC1=O,-9%,-21%,6,?,25µM*
Cc1cc(N2CCC(C)CC2)nc2ccc(NC(=O)Cc3c(F)cccc3Cl)cc12,-9%,?,.,?,4%
COC(=O)CN1C(=O)S/C(=C/c2ccc(N3CCCCC3)o2)C1=O,28µM*,-24%,-43*,25µM*,?
CN(C)c1ccc(N=Cc2ccco2)cc1,?,?,-42*,?,?
Cc1ccccc1NC(=O)COC(=O)c1ccc(S(C)(=O)=O)c([N+](=O)[O-])c1,-15%,?,1,13µM*,-2%
CC(=O)N1CCc2nc3sc(C(=O)c4ccc(F)cc4)c(N)c3c(C(F)(F)F)c2C1,-10%,-14%,.,4.5µM*,8%
SMILES,USP1-UAF1 inh,Tau fluor cs,FBPA coupling cs,Tau ThT inhib,Tau FP inhib
CCOc1ccc(CC2S/C(=N/N=C/c3ccco3)NC2=O)cc1 (stereo not drawn),-22%,-5%,-3,2%,-5%
CCOC(=O)C1=C(CSc2nc(-c3ccccc3)ccc2C#N)OC(N)=C(C#N)C1c1ccccc1 (stereo not drawn),-18%,?,-7,?,-8%
COc1ccc(NC(=O)CCc2c(C)nc3nc(CNC(=O)OC(C)(C)C)nn3c2C)cc1OC,-14%,-7%,.,-4%,2%
COc1ccccc1C(=O)Nc1ccnn1C1CCN(Cc2ccn[nH]2)CC1,-7%,.,.,.,.
O=c1c(N2CCN(c3ccc(F)cc3)CC2)csc2ccc(F)cc12,-30%,?,.,5µM*,?
COc1cc(NC(=O)c2nnn(CC(=O)Nc3ccccc3)c2N)cc(OC)c1,-11%,-12%,.,2%,-7%
O=C(Nc1cccc(C(F)(F)F)c1)N1CC2CCCN2c2ccccc21 (stereo not drawn),-15%,-27%,.,-6%,1%
COc1ccccc1CNC(=O)CNCCc1ccc(OC)c(OC)c1,-25%,.,-1,.,.
COc1cc(O)c2c(=O)cc(-c3ccc(OC)c(-c4c(O)cc(O)c5c(=O)cc(-c6ccc(O)cc6)oc45)c3)oc2c1,.,?,11,-17%,?
COc1ccc(NC(=O)Cn2nnc(-c3ccccc3NS(=O)(=O)c3ccccc3)n2)cc1,-20%,?,-14,13%,16µM*
CSc1nc(-c2ccco2)nn1S(=O)(=O)c1ccccc1,.,0%,-1,-16%,-6%
COc1cc(OC)c2cc(C(=O)N/N=C/c3cccc(OC)c3O)[nH]c2c1,-27%,?,0,5µM*,?
O=S(=O)(/N=C/c1ccccc1O)c1cccs1,-13%,0%,5,-3%,0%
COc1ccc2nc(NC(=O)c3nc(S(=O)(=O)Cc4ccc(C)cc4)ncc3Cl)sc2c1,?,?,.,5.6µM*,-7%
CCOc1ccc(NC2C=CS(=O)(=O)C2)cc1 (stereo not drawn),-7%,-17%,-16,35µM*,0%
COC(=O)CCCC1=CC2=CC(=O)C(C)(OC(=O)c3cccs3)C(=O)C2=CN1C1CC1 (stereo not drawn),?,-3%[11.6 µM],-40*!,2%[11.5 µM],7%[11.6 µM]
O=C(O)c1ccccc1N/N=C/C1=C(N2CCOCC2)C(=C\c2ccccc2)/CC1,-13%,?,2,10µM*,-8%
COc1ccc(S(=O)(=O)NCCc2sc(-c3cccnc3)nc2C)c(F)c1,-29%,-8%,.,-8%,-7%
CCC(=O)OCCNc1cc(SCCC(=O)OC)c2nonc2c1[N+](=O)[O-],-10%,?,-18,7.9µM*,?
CCN=C1S/C(=C\c2ccc(N3CCOCC3)cc2C)C(=O)N1CC,-5%,-27%,3,-13%,14%
Oc1cccc2c(NC(=S)Nc3ccc(SC(F)F)cc3)cccc12,?,11µM*[quencher],-43*,10µM*,?
Oc1ccc(Nc2nc3ccccc3nc2Nc2ccc(O)cc2)cc1,-2%,7.1µM*[quencher],-12,16µM*,?
CCOc1cccc(/C=C/c2ccc3cccc(O)c3n2)c1OC,?,.,-8,.,.
